Screening data deposited in PubChem BioAssay by National Center for Advancing Translational Sciences (NCATS).
Compounds with a hit are over-represented: about 19% of the library has one in this group of screens.
Pf growth 48h: inhibits P. falciparum growth in the first generation, 48 h; P. falciparum luciferase growth in erythrocytes, 48 h; Potency, µM (highest dose often 28.7 µM), inactives show at the top dose activity change, negative = inhibition, actives largely listed as inhibitors; 310,000 compounds, 5.9% hits; AID 504832; further: potency means the concentration at half of the fitted maximal effect; on the % scale 0 is the no-effect control and ±100 the full control effect
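A one-generation exposure of luciferase-tagged malaria parasites in RPMI 1640/Albumax erythrocyte culture, 37 C and 5% CO2. Inhibition is inferred from decreased luminescence after adding detection reagent.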
Shiga inhibitor: blocks Shiga toxin action in Vero cells; Vero cells, Shiga toxin protein synthesis inhibition reporter; inhibition, % at 38.7 µM; 290,000 compounds, 9.2% hits; in the data active means inhibition mostly above about 28%, no sharp cut-off; inactive means mostly below about 43%; further: 0% is about no effect
CHX counter: counter-screen for Shiga toxin inhibitors: cycloheximide protein synthesis inhibition | cell reporter, cycloheximide protein synthesis inhibition counterscreen | max response, % | 300,000 compounds, 12% hits | AID 2314; in the data active means max response mostly above about 13%, no sharp cut-off; inactive means mostly below about 14%; further: read at 38.3 µM for the half of the compounds with a filed dose; 0% is about no effect
Pf growth 96h: P. falciparum growth inhibition at 96 hour, primary screen for plastid delayed-death inhibitors; P. falciparum luciferase reporter growth, 96 h; AID 504834; Potency, µM (top dose mostly 28.7 µM), for the others: at the highest dose activity change, negative = inhibition, usual class: inhibitors; 320,000 compounds, 6.9% hits; further: potency means the concentration at half of the fitted maximal effect; on the % scale 0 is the no-effect control and ±100 the full control effect
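P. falciparum expressing integrated firefly luciferase grown in erythrocytes (2% hematocrit, 0.05% parasitemia final) with compounds for 96 hours at 37 C, 5% CO2. Growth inhibition read as loss of luminescence after adding luciferase detection reagent.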
Lassa entry inh: blocks Lassa virus binding to or entry into cells. Potency, µM (top dose mostly 37.9 µM), for the others: top-dose activity change, negative = inhibition, most hits filed as inhibitors. 300,000 compounds, 1.2% hits. AID 540256. Lassa virus pseudotype entry inhibition, cell reporter; calls by dose curve; tested in HEK293 cells; further: potency means the concentration at half of the fitted maximal effect; on the % scale 0 is the no-effect control and ±100 the full control effect; nearly all actives have a fitted effect of over 50% in size
Marburg entry inh: inhibitors of Marburg virus binding or cell entry | 300,000 compounds, 1.8% hits | Marburg virus pseudotyped entry inhibition, cell reporter | Potency, µM (highest dose often 37.8 µM), without a hit: at the top dose activity change, negative = inhibition, actives largely listed as inhibitors; calls by dose curve; tested in HEK293 cells; further: potency means the concentration at half of the fitted maximal effect; on the % scale 0 is the no-effect control and ±100 the full control effect
CLK4 ADP-Glo: CLK4 (human) kinase inhibition, ADP-Glo confirmation. shares compounds with Pf growth 48h. recombinant Clk4, RS peptide, ADP-Glo luminescence. Potency, µM (doses to about 80 µM), for inactives: at the highest dose activity, negative = inhibition, usual class: inhibitors. 65 compounds, 80% hits. AID 1969
Target sequence (Q9HAZ1 whole entry, looked up): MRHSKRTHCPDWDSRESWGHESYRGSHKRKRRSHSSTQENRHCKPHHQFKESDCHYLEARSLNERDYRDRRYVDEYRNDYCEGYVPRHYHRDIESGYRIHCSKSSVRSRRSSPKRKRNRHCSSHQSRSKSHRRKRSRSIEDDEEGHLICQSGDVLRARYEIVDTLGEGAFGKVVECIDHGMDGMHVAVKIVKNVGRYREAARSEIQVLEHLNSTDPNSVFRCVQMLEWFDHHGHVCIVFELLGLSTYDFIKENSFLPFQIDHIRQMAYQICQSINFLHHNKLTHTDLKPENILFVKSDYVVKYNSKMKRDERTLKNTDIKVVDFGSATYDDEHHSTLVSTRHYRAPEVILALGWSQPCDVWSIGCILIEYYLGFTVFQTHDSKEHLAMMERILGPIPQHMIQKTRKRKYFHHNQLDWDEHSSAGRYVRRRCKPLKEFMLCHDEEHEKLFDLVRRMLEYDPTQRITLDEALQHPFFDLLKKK
CLK4 cf ADP-FP: confirmation of human CDC-like kinase 4 (CLK4) inhibitors; shares compounds with Pf growth 48h; recombinant Clk4, ADP Transcreener FP, RS peptide; Potency, µM (highest dose often 80 µM), inactives show at the top dose activity, negative = inhibition, hits mostly inhibitors; 65 compounds, 70% hits
WI-38 cytotox: counter-screen for perinucleolar compartment inhibitors: WI-38 cytotoxicity; AID 2729; shares compounds with Marburg entry inh; 120 tested, under 10 active; Potency, µM (series often up to 46.1 µM), without a hit: at the top dose activity change, negative = cytotoxicity, usual class: inhibitors; WI-38 normal lung fibroblasts, ATPLite luminescence ATP viability, 24 h
PNC assembly inh: confirmation of perinucleolar compartment assembly inhibitors; shares compounds with Marburg entry inh; PC3M PTB-GFP, PNC prevalence imaging, 16 h; 120 compounds, 50% hits; AID 2730; Potency, µM (highest dose often 46.1 µM), inactives show at the highest dose activity, negative = PNC inhibition, hits mostly inhibitors
PC3M caspase: activates caspase 3/7 in PC3M cells in PNC counter-screen | 120 tested, under 10 active | shares compounds with Marburg entry inh | PC3M-GFP caspase 3/7 activation, luminescence, 24 h | activity change, positive = activation, % at 46.1 µM | AID 2731
Starred values were filed as active, the others as inactive; i = inactive; ? = inconclusive; / = not tested or not shown; [ ] = dose if it differs, or a comment. Unless noted, the call rests on the fitted dose curve; in most records, active means well fitted curve in the direction sought with a large enough effect; inconclusive means small, poorly fitted or top-dose-only effect, or another doubt; inactive means no such curve, though single readings can be large; an effect the other way counts as inactive or inconclusive.

SMILES	Pf growth 48h	Shiga inhibitor	CHX counter	Pf growth 96h	Lassa entry inh	Marburg entry inh	CLK4 ADP-Glo	CLK4 cf ADP-FP	others
O=C(O)c1cnn2c(C(F)F)cc(C3CC3)nc12	/	-6	7	22%	1%	13%	/	/
COCC(=O)Nc1nnc(Cc2ccc(OC)c(OC)c2)s1	14%	33	6	-12%	-3%	1%	/	/
O=C(CCc1nc2ccccc2[nH]c1=O)N/N=C/c1ccccc1	-12%	4	-3	?	1%	?	/	/
COCc1cc(=O)n2c([nH]c3ccccc32)c1C#N	0%	-16	6	?	7%	?	/	/
c1csc(CNc2ncnc3ccc(-c4ccc5c(c4)OCO5)cc23)c1	?	/	/	?	/	/	0.071µM*	0.045µM*
COc1ccc(Cc2nnc(N/N=C/c3ccc(O)cc3)[nH]c2=O)cc1OC	9.3µM*	-10	-7	13µM*	?	?	/	/	WI-38 cytotox=?;PNC assembly inh=?;PC3M caspase=-2
c1csc(CNc2ncnc3ccc(-c4ccoc4)cc23)c1	?	/	/	?	/	/	0.22µM*	0.25µM*
Cc1cccc(CNc2ncnc3ccc(-c4ccccc4Cl)cc23)c1	5.2µM*	/	/	1.5µM*	/	/	7.9µM*	?
Cc1cccc(C)c1Nc1c(-c2ccc(N3CCOCC3)cc2)nc2ncccn12	-25%	13	4	?	-20%[46.1 µM]	-6%[46.1 µM]	/	/	WI-38 cytotox=-18%;PNC assembly inh=-3%;PC3M caspase=-3
Cc1cc(NC(=O)c2cccc(Br)c2)n[nH]1	62%	/	/	202%	/	/	/	/
Oc1ccc(CN2CCCCC2)c2cccnc12	?	1	-3	-1%	-65%	?	/	/
Cc1ccc(NC(=O)COC(=O)Cn2cnc3ccccc32)c([N+](=O)[O-])c1	10%	-18	1	24%	5%	0%	/	/
Cc1cccc(-c2ccc3ncnc(N(C)Cc4ccco4)c3c2)c1	12µM*	/	/	?	/	/	2.5µM*	3.2µM*
CC1Cc2ccccc2N1S(=O)(=O)c1cccc(C(=O)OCC(=O)NCc2ccco2)c1 (stereo unspecified)	?	-5	1	6%	4%	-1%[46.1 µM]	/	/
Cc1cc(C(=O)COc2ccccc2Cl)c(C)n1-c1ccc2c(c1)OCO2	?	93*	53*	8.3µM*	4.1µM*	16µM*	/	/	WI-38 cytotox=-15%;PNC assembly inh=7.9µM*;PC3M caspase=-15
Cc1cccc(CNc2ncnc3ccc(-c4ccc5c(c4)OCO5)cc23)c1	5.9µM*	/	/	3.3µM*	/	/	0.11µM*	0.1µM*
Cc1ccc(-c2onc(C)c2C)cc1S(=O)(=O)N1CCOc2ccccc21	?	17	-5	52%	/	/	/	/
O=C(Cn1nc(-c2ccc(Cl)cc2)ccc1=O)NCC1COCCO1 (stereo unspecified)	-14%	4	-7	4%	-3%[46.1 µM]	-9%[46.1 µM]	/	/
CCOCCCNC(=O)c1ccccc1Br	9%	-3	-1	/	0%	15%	/	/
Cc1cccc(-c2ccc3ncnc(NCc4cccc(F)c4)c3c2)c1	0.042µM*	/	/	1.3µM*	/	/	4µM*	7.9µM*
CN(Cc1ccco1)c1ncnc2ccc(-c3cccc(Cl)c3)cc12	6.6µM*	/	/	9.3µM*	/	/	1.4µM*	1.6µM*
O=C(O)c1ccc(CSc2nnc(Cc3ccccc3)o2)cc1	/	-8	-4	2%	18%	0%	/	/
Fc1cccc(CNc2ncnc3ccc(-c4cccnc4)cc23)c1	?	/	/	15µM*	/	/	2.8µM*	6.3µM*
CC1CN(Cc2nc3c(c(=O)[nH]c(=O)n3C)n2CCN2CCOCC2)CC(C)O1 (stereo unspecified)	50%	12	-4	/	15%	0%	/	/
CN(Cc1ccco1)c1ncnc2ccc(-c3ccc4c(ccn4C)c3)cc12	10µM*	/	/	9.3µM*	/	/	14µM*	?
SMILES	Pf growth 48h	Shiga inhibitor	CHX counter	Pf growth 96h	Lassa entry inh	Marburg entry inh	CLK4 ADP-Glo	CLK4 cf ADP-FP	others
O=C(CCNC(=O)N1CCn2c1nc1ccccc12)NCc1ccccc1	-5%	-5	1	7%	/	/	/	/
C/C(=N/OCO/N=C(/C)c1ccc(F)cc1)c1ccc(F)cc1	2%	27	5	?	3.2µM*	?	/	/	WI-38 cytotox=20%;PNC assembly inh=22µM*;PC3M caspase=1
O=C(Nc1cccc(Cl)c1)OCc1cn(-c2ccccc2)nn1	i	20	15	30%	?	16%[46.1 µM]	/	/
CCOc1ccc(NC(=O)CCC(=O)NNC(=O)c2ccco2)cc1	7%	2	-1	1%	17%	?	/	/
O=C(O)c1ccc(Nc2nc(-c3cccnc3)cs2)cc1O	-4%	17	7	281%	/	/	/	/
N#C/C(=N\Nc1ccc(F)cc1)C(=O)C1CC1	24%	29	20	-14%	/	/	/	/
CCOC(=O)NC1(Nc2ccc(C)cc2)Oc2ccccc2O1	-2%	46*	55*	?	?	-12%	/	/	WI-38 cytotox=8%;PNC assembly inh=-18%;PC3M caspase=-6
CN(Cc1ccco1)c1ncnc2ccc(-c3ccc4c(c3)OCO4)cc12	?	/	/	?	/	/	0.063µM*	0.05µM*
Cc1cccc(CNc2ncnc3ccc(-c4cccc(Cl)c4)cc23)c1	6.6µM*	/	/	4.1µM*	/	/	13µM*	?
COc1ccccc1OCC(O)COC(N)=O (stereo unspecified)	-21%	-5	-3	-11%	2%	?	/	/
COc1cc(-c2nc(CN3CCCN(C(=O)c4ccco4)CC3)c(C)o2)ccc1F	?	-3	-2	69%	-11%	-8%[46.1 µM]	/	/
COc1ccc(-c2csc(NC(=S)NC(=O)c3ccco3)n2)cc1Br	-20%	4	10	?	/	/	/	/
O=C(Nc1cccc(S(=O)(=O)N2CCCCCC2)c1)c1ccc2c(c1)OCO2	9%	-13	3	20%	?	?	/	/	WI-38 cytotox=-14%;PNC assembly inh=-30%;PC3M caspase=-8
Fc1cccc(CNc2ncnc3ccc(-c4ccccc4Cl)cc23)c1	5.9µM*	/	/	2.1µM*	/	/	7.9µM*	10µM*
Cc1noc(C)c1C(=O)N1CCCc2ccccc21	-8%	5	15	0%	5%	1%[46.1 µM]	/	/
